Test [1] is described as follows: qHTS of pediatric cancer cell lines to identify multiple opportunities for drug repurposing: Primary screen for RD cells (AID 1347104). Note: nearly all actives have a fitted effect of over 55% in size. In a few lines: (§1)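 Cells plated at 500-1,000/well in growth medium, compounds added after 5 h. MIPE tested at 11 points (from 0.78 nM), NPC at 8 points (from 0.59 nM). CellTiter-Glo luminescence after 48 h; concentration-response curves from primary screen.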

Test [2] is described as follows: qHTS of pediatric cancer cell lines to identify multiple opportunities for drug repurposing: Primary screen for MG 63 (6-TG R) cells (AID 1347105). Note: nearly all actives have a fitted effect of over 50% in size. The method, boiled down: as §1
For orientation: In qHTS, concentration-response curves come from the screen itself.

Test [3] can be described thus: qHTS of pediatric cancer cell lines to identify multiple opportunities for drug repurposing: Primary screen for control Hh wild type fibroblast cells (AID 1347106).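 Note: series mostly up to about 46 µM; a drop in luminescence marks cytotoxicity and a rise apparent proliferation; nearly all actives have a fitted effect of over 55% in size.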 The method, boiled down:
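Cells (500-1,000/well) in growth media were settled 5 h at 37 degrees C, then given compounds for 48 h. Viability was read as CellTiter-Glo luminescence. Primary runs used MIPE at 11 points (0.78 nM-46 µM) and NPC at 8 points (0.59 nM-46 µM); follow-ups used 11 points.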

Test [4] is described as follows: qHTS of pediatric cancer cell lines to identify multiple opportunities for drug repurposing: Primary screen for Rh30 cells (AID 1347107). Note: series mostly up to about 46 µM; nearly all actives have a fitted effect of over 75% in size. The method, boiled down:
(§2)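 Cells (500-1,000/well) rested 5 h, then received compounds for 48 h; metabolically active cells were measured by CellTiter-Glo luminescence. Final concentrations spanned up to 46 µM (MIPE, 11-point) or 0.59 nM-46 µM (NPC, 8-point) in primary screens, 11-point in follow-ups.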

A short description of test [5]: qHTS of pediatric cancer cell lines to identify multiple opportunities for drug repurposing: Primary screen for Rh41 cells (AID 1347108).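 Note: series mostly up to about 46 µM; luminescence drop marks cytotoxic hits; nearly all actives have a fitted effect of over 70% in size.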 The method, boiled down: as §1
Test [6] is described as follows: qHTS of pediatric cancer cell lines to identify multiple opportunities for drug repurposing: Confirmatory screen for NB1643 cells (AID 1347109). Note: nearly all actives have a fitted effect of over 45% in size. Note: potency is the fitted concentration of half-maximal effect. In a few lines:
as §2

A short description of test [7]: qHTS of pediatric cancer cell lines to identify multiple opportunities for drug repurposing: Confirmatory screen for BT-12 cells (AID 1347112). Note: potency is the fitted concentration of half-maximal effect; nearly all actives have a fitted effect of over 55% in size. In a few lines:
as §2

Test [8] in a line: qHTS of pediatric cancer cell lines to identify multiple opportunities for drug repurposing: Confirmatory screen for LAN-5 cells (AID 1347113). Note: nearly all actives have a fitted effect of over 65% in size. Note: potency is the fitted concentration of half-maximal effect. The method, boiled down: as §2
Test [9] is described as follows: qHTS of pediatric cancer cell lines to identify multiple opportunities for drug repurposing: Confirmatory screen for DAOY cells (AID 1347114). Note: nearly all actives have a fitted effect of over 65% in size. Note: potency is the fitted concentration of half-maximal effect. In a few lines: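 Viability measured as metabolically active cells via CellTiter-Glo luminescence following 48 hours of compound exposure, 11-point dilutions in confirmatory testing. 500-1,000 cells/well plated 5 hours before dosing; controls were DMSO and 2.3 µM bortezomib.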

Test [10] is described as follows: qHTS of pediatric cancer cell lines to identify multiple opportunities for drug repurposing: Confirmatory screen for BT-37 cells (AID 1347117). Note: nearly all actives have a fitted effect of over 55% in size. Note: potency is the fitted concentration of half-maximal effect. The method, boiled down: as §2
Test [11] is described as follows: qHTS of pediatric cancer cell lines to identify multiple opportunities for drug repurposing: Confirmatory screen for TC32 cells (AID 1347118).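 Note: potency is the fitted concentration of half-maximal effect; cells exposed to compound for 48 h before the read; nearly all actives have a fitted effect of over 65% in size.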 The method, boiled down:
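Luminescent ATP read-out (CellTiter-Glo) of metabolically active TC32 cells after 48 h exposure. Concentration-response curves came from 11-point (MIPE, 0.78 nM–46 µM) or 8-point (NPC, 0.59 nM–46 µM) primary titrations; follow-up used 11 points.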

Test [12] in a line: qHTS of pediatric cancer cell lines to identify multiple opportunities for drug repurposing: Confirmatory screen for MG 63 (6-TG R) cells (AID 1347119). The method, boiled down:
as §2

Test [13] in a line: qHTS of pediatric cancer cell lines to identify multiple opportunities for drug repurposing: Confirmatory screen for Rh41 cells (AID 1347123).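 Note: 48 h compound exposure; nearly all actives have a fitted effect of over 60% in size.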 Note: potency is the fitted concentration of half-maximal effect. The method, boiled down:
as §2

Test [14] in a line: qHTS of pediatric cancer cell lines to identify multiple opportunities for drug repurposing: Confirmatory screen for OHS-50 cells (AID 1347128). Note: potency is the fitted concentration of half-maximal effect. The method, boiled down: as §2
A short description of test [15]: qHTS of pediatric cancer cell lines to identify multiple opportunities for drug repurposing: Confirmatory screen for A673 cells (AID 1347110).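 Note: cells exposed to compound for 48 h before the viability read; nearly all actives have a fitted effect of over 65% in size.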 Note: potency is the fitted concentration of half-maximal effect. The method, boiled down:
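Cells plated at 500-1,000/well were treated five hours later with multi-point dilutions up to 46 µM final. After two days, CellTiter-Glo was added and luminescence read.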

The nature of test [16]: qHTS of pediatric cancer cell lines to identify multiple opportunities for drug repurposing: Confirmatory screen for NB-EBc1 cells (AID 1347115).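 Note: cells exposed to compound for 48 h before the viability read; nearly all actives have a fitted effect of over 45% in size.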 In a few lines:
as §2

The nature of test [17]: qHTS of pediatric cancer cell lines to identify multiple opportunities for drug repurposing: Confirmatory screen for control Hh wild type fibroblast cells (AID 1347121). Note: nearly all actives have a fitted effect of over 70% in size. The method, boiled down:
as §2

Test [18] is described as follows: qHTS of pediatric cancer cell lines to identify multiple opportunities for drug repurposing: Confirmatory screen for U-2 OS cells (AID 1347122). Note: nearly all actives have a fitted effect of over 65% in size. Note: potency is the fitted concentration of half-maximal effect. The method, boiled down: as §2
Test [19] is described as follows: qHTS of pediatric cancer cell lines to identify multiple opportunities for drug repurposing: Confirmatory screen for RD cells (AID 1347124). Note: potency is the fitted concentration of half-maximal effect. In a few lines: as §2
The nature of test [20]: qHTS of pediatric cancer cell lines to identify multiple opportunities for drug repurposing: Confirmatory screen for Saos-2 cells (AID 1347127). Note: nearly all actives have a fitted effect of over 60% in size. The method, boiled down: as §2

The structures appear in SMILES notation. Results filed as inconclusive are left out. Active and inactive are the calls of the source. Calls come from the whole dose curve; as a rule, active = well fitted curve in the direction sought with a large enough effect; inconclusive = small, poorly fitted or top-dose-only effect, or another doubt; inactive = no such curve, though single readings can be large; an effect the other way counts as inactive or inconclusive.

`CCCCC(=O)OCC(=O)[C@H]1[C@H](C)C[C@H]2[C@@H]3C[C@H](F)C4=CC(=O)C=C[C@]4(C)[C@@]3(F)[C@@H](O)C[C@@]21C`: the Potency result in test [1], in [2], in [3], in [4], in test [5] and in test [9] was “inactive” in each case. Besides, the Potency in test [6] is 18.5 µM (active); in test [7] it was 14.7 µM (active); in test [8], 23.3 µM (active); in test [10] it was 20.8 µM (active); in test [11] it was 16.5 µM (active); in [12], 18.5 µM (active). For the same compound, the Potency in test [13] was 29.3 µM (active); in [14] it was 20.8 µM (active).
Turning to `Cc1ccc(/C=N/n2c(-c3ccccc3)csc2=S)cc1`, the Potency entry in [1], in test [2], in test [3] and in [5] was “inactive” throughout.
Consider `CCCCCOc1ccc(C2SC(=O)NC2=O)cc1OCC` (stereo unspecified), for which the Potency result in test [1], in test [2], in [4] and in test [5] was “inactive” each time.
For `Oc1ccccc1-c1nnco1`, the Potency result in test [1], in test [2], in test [4] and in [5] was “inactive” each time.
With `N=C(N)c1ccc(OCCCOc2ccc(C(=N)N)cc2)cc1`, the Potency result in test [1], in test [2], in test [3], in test [4], in test [5] and in test [6] was “inactive” each time. Also, the Potency entry in test [15], in test [8], in test [16], in test [10], in test [17] and in [13] was “inactive” each time. Moreover, the Potency result in test [19], in test [20] and in [14] was “inactive” in each case. In addition, the figures for the Potency in [9], in test [11] and in test [18] were 18.5 µM (active), 23.3 µM (active) and 0.465 µM (active), respectively.
Take `Cn1c(=O)c2c(ncn2CC(=O)O)n(C)c1=O`: the Potency entry in test [1], in test [2] and in test [4] was “inactive” each time.
For the compound `CC(=O)[C@@]1(O)CC[C@H]2[C@@H]3C[C@H](C)C4=CC(=O)CC[C@]4(C)[C@H]3CC[C@@]21C`, the Potency result in [1], in test [2], in test [3], in test [4], in test [6] and in test [8] was “inactive” in each case. Besides, the Potency entry in test [16], in test [10], in test [17], in test [18], in test [20] and in test [14] was “inactive” in each case. Moreover, the Potency in [15] was 0.261 µM (active); in test [11], 10.4 µM (active); in test [19], 0.827 µM (active).
Take `Cc1ncc(CO)c(CO)c1O`: the Potency result in test [1], in [2], in test [3] and in [5] was “inactive” each time.

The values above are taken from PubChem BioAssay (NCATS).
